{
  "source": "paper PMC5869772",
  "about": "“Quantitative profiling of BATF family proteins/JUNB/IRF hetero-trimers using Spec-seq”",
  "data": [
    {"molecular_target": "T1, BATF3;JUNB (human;human, UniProt Q9NR55;P17275 1-127;148-347, |)", "T1 sequence 1": "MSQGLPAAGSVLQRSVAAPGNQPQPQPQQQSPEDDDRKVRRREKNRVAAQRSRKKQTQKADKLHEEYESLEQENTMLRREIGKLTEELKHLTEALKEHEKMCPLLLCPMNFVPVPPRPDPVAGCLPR", "T1 sequence 2": "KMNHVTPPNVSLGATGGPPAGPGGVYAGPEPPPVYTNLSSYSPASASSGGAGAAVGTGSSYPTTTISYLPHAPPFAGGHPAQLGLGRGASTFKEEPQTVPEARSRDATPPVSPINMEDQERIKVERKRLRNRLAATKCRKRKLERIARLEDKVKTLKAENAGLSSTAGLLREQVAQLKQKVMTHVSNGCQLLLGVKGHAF", "test": "Spec-seq (EMSA and sequencing of bound and unbound bands); 100 nM BATFx-JUNB, 1 uM dsDNA library, 50 mM K acetate, 20 mM Tris-acetate, 10 mM Mg acetate, 100 ug/ml BSA, pH 7.9, 10% glycerol, 30 min on ice; native 9% PAGE at 4 C; low values mean tight binding", "conditions": "protein: recombinant;recombinant; tags: N-terminal mCherry-TEV, cleaved off;C-terminal 6His; copies: 1;1; dsDNA, one strand shown", "in_short": "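The protein, at 100 nM, was incubated with 1 μM double-stranded degenerate DNA library for 30 min on ice in NEB Cutsmart buffer with 10% glycerol, then resolved by native 9% PAGE at 4 °C. Excised bound and unbound bands were PCR-barcoded and Illumina-sequenced, and each sequence's relative binding energy in kT is −ln of its bound/unbound read-count ratio.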", "units": {"binding signal": "kT"}, "values": [
      {"sequence": "GATAGTCTCATTTTCACCCCGTGAAATGACTAATTTGTTCCATTACAGTATCTGT", "binding signal": -0.424},
      {"sequence": "GATAGTCTCATTTTCACCCCGTGAAAATGGGTCATTGTTCCATTACAGTATCTGT", "binding signal": 0.203},
      {"sequence": "GATAGTCTCATTTTCACCCCGTGAAATGAGTGAGTTGTTCCATTACAGTATCTGT", "binding signal": 0.377},
      {"sequence": "GATAGTCTCATTTTCACCCCGTGAAATGATGTCATTGTTCCATTACAGTATCTGT", "binding signal": -1.63},
      {"sequence": "GATAGTCTCATTTTCACCCCGTGAAATGAGTCTCTTGTTCCATTACAGTATCTGT", "binding signal": 0.936},
      {"sequence": "GATAGTCTCATTTTCACCCCGTGAAATGACTCCGTTGTTCCATTACAGTATCTGT", "binding signal": 0.582},
      {"sequence": "GATAGTCTCATTTTCACCCCGTGAAATGACTCATTTGTTCCATTACAGTATCTGT", "binding signal": -1.24},
      {"sequence": "GATAGTCTCATTTTCACCCCGTGAAAGAGAGTCATTGTTCCATTACAGTATCTGT", "binding signal": 0.155},
      {"sequence": "GATAGTCTCATTTTCACCCCGTGAAATGGCTCATTTGTTCCATTACAGTATCTGT", "binding signal": 0.838},
      {"sequence": "GATAGTCTCATTTTCACCCCGTGAAATGGGTCATTTGTTCCATTACAGTATCTGT", "binding signal": 0.458},
      {"sequence": "GATAGTCTCATTTTCACCCCGTGAAATGGCGTCATTGTTCCATTACAGTATCTGT", "binding signal": -1.11},
      {"sequence": "GATAGTCTCATTTTCACCCCGTGAAATCACTCATTTGTTCCATTACAGTATCTGT", "binding signal": -0.147},
      {"sequence": "GATAGTCTCATTTTCACCCCGTGAAATGTGTCATTTGTTCCATTACAGTATCTGT", "binding signal": -0.44},
      {"sequence": "GATAGTCTCATTTTCACCCCGTGAAATGAGTTATTTGTTCCATTACAGTATCTGT", "binding signal": 0.54},
      {"sequence": "GATAGTCTCATTTTCACCCCGTGAAATGAGTCTGTTGTTCCATTACAGTATCTGT", "binding signal": 0.723},
      {"sequence": "GATAGTCTCATTTTCACCCCGTGAAATGACTGACTTGTTCCATTACAGTATCTGT", "binding signal": 0.305},
      {"sequence": "GATAGTCTCATTTTCACCCCGTGAAAAGGAGTCATTGTTCCATTACAGTATCTGT", "binding signal": 0.185},
      {"sequence": "GATAGTCTCATTTTCACCCCGTGAAATGAGACAGTTGTTCCATTACAGTATCTGT", "binding signal": 1.06},
      {"sequence": "GATAGTCTCATTTTCACCCCGTGAAATGGAGTCATTGTTCCATTACAGTATCTGT", "binding signal": -0.305},
      {"sequence": "GATAGTCTCATTTTCACCCCGTGAAATGAGCCACTTGTTCCATTACAGTATCTGT", "binding signal": 1.15},
      {"sequence": "GATAGTCTCATTTTCACCCCGTGAAATGACTCTATTGTTCCATTACAGTATCTGT", "binding signal": 0.236},
      {"sequence": "GATAGTCTCATTTTCACCCCGTGAAAGGGAGTCATTGTTCCATTACAGTATCTGT", "binding signal": 0.287},
      {"sequence": "GATAGTCTCATTTTCACCCCGTGAAACGGAGTCATTGTTCCATTACAGTATCTGT", "binding signal": 0.06},
      {"sequence": "GATAGTCTCATTTTCACCCCGTGAAAGTGGGTCATTGTTCCATTACAGTATCTGT", "binding signal": 0.613},
      {"sequence": "GATAGTCTCATTTTCACCCCGTGAAATGAGTCATTTGTTCCATTACAGTATCTGT", "binding signal": -1.42},
      {"sequence": "GATAGTCTCATTTTCACCCCGTGAAATGAGCCAATTGTTCCATTACAGTATCTGT", "binding signal": 0.829},
      {"sequence": "GATAGTCTCATTTTCACCCCGTGAAATTGTGTCATTGTTCCATTACAGTATCTGT", "binding signal": -0.677},
      {"sequence": "GATAGTCTCATTTTCACCCCGTGAAATGAGACATTTGTTCCATTACAGTATCTGT", "binding signal": 0.604},
      {"sequence": "GATAGTCTCATTTTCACCCCGTGAAAGTCAGTCATTGTTCCATTACAGTATCTGT", "binding signal": 0.152},
      {"sequence": "GATAGTCTCATTTTCACCCCGTGAAATGACTTCATTGTTCCATTACAGTATCTGT", "binding signal": -0.643},
      {"sequence": "GATAGTCTCATTTTCACCCCGTGAAAACGAGTCATTGTTCCATTACAGTATCTGT", "binding signal": -0.328},
      {"sequence": "GATAGTCTCATTTTCACCCCGTGAAAATGCGTCATTGTTCCATTACAGTATCTGT", "binding signal": -1.11},
      {"sequence": "GATAGTCTCATTTTCACCCCGTGAAATCAGTCATTTGTTCCATTACAGTATCTGT", "binding signal": -0.231}
    ]}
  ]
}
